Screening data as filed in PubChem BioAssay.
Cycloheximide cs = Cycloheximide Counterscreen for Small Molecule Inhibitors of Shiga Toxin; cell reporter, cycloheximide protein synthesis inhibition counterscreen; max response, %; actives 12% (n = 300,000); in the data active = max response mostly above about 13%, no sharp cut-off; inactive = mostly below about 14%; note: read at 38.3 µM for the half of the compounds with a filed dose; 0% is about no effect
Shiga inhibitor = A qHTS for Small Molecule Inhibitors of Shiga Toxin; Vero cells, Shiga toxin protein synthesis inhibition reporter; inhibition, % at 38.7 µM; actives 9.2% (n = 290,000); in the data active = inhibition mostly above about 28%, no sharp cut-off; inactive = mostly below about 43%; note: 0% is about no effect
NS1 function inh = qHTS Assay for Inhibitors of Influenza NS1 Protein Function | Potency, µM (doses to about 46.1 µM), for inactives: at the top dose activity, positive = more growth | actives 0.4% (n = 270,000) | AID 2326, 2010; calls by dose curve; note: potency is the fitted concentration of half-maximal effect; actives are rising curves; nearly all actives have a fitted effect of over 50% in size
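Compounds were scored for reversing the slow growth caused by influenza A NS1 in S. cerevisiae, measured by optical density at 600 nm. Assay medium contained 2% galactose at pH 6.0; NS1-free yeast of the same strain were the positive control.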
Pf growth 96h = Primary qHTS for delayed death inhibitors of the malarial parasite plastid, 96 hour incubation; AID 504834, 2011; actives 6.9% (n = 320,000); P. falciparum luciferase reporter growth, 96 h; Potency, µM (top dose mostly 28.7 µM), inactives show at the highest dose activity change, negative = inhibition, actives largely listed as inhibitors; note: potency is the fitted concentration of half-maximal effect; % is set by controls: 0 for no effect and ±100 for the full control effect
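96 h incubation, 37 C, 5% CO2, of luciferase-reporter P. falciparum-infected RBCs (2% hematocrit, 0.05% parasitemia final) with test compounds; endpoint luminescence.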
Pf growth 48h = Primary qHTS for delayed death inhibitors of the malarial parasite plastid, 48 hour incubation. Potency, µM (highest dose often 28.7 µM), for the others: at the highest dose activity change, negative = inhibition, usual class: inhibitors. P. falciparum luciferase growth in erythrocytes, 48 h. actives 5.9% (n = 310,000). AID 504832, 2011; note: potency is the fitted concentration of half-maximal effect; % is set by controls: 0 for no effect and ±100 for the full control effect
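Luciferase-expressing parasites in RBCs, 2% Hct / 0.1% parasitemia final; RPMI 1640 + 0.5% Albumax; 37 C, 5% CO2, one generation; luminescence read-out, lower signal = inhibition.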
* hit, by the source's call; ? = inconclusive; . = not tested or not shown; + = active, no number; [ ] = remark or other dose. Shown are actives, neighbours in structure and some others; about 21% of the full set was active somewhere. Unless noted, calls come from the whole dose curve; as a rule, active = well fitted inhibition curve with a large enough effect; inconclusive = small, poorly fitted or top-dose-only effect, or another doubt; inactive = no such curve, though single readings can be large or run the other way.

SMILES | Cycloheximide cs | Shiga inhibitor | NS1 function inh | Pf growth 96h | Pf growth 48h
Cc1ccc(NC(=O)Cn2nc(C(=O)Nc3ccc(C)cc3)ccc2=O)cc1 | 15 | -3 | -5% | 13µM* | -16%
CCOC(=O)c1cc(C)n(CCc2cnc[nH]2)c1C | 15* | 27 | -2% | ? | 13µM*
O=C(Nc1ccccc1)c1cccc(S(=O)(=O)NC2CCCC2)c1 | 2 | 11 | 2% | 12µM* | 13%
CN(C1=NS(=O)(=O)c2ccccc21)c1ccc(OC(=O)c2ccncc2)cc1 | 1 | -24 | 1% | -7% | -11%
CN1CCN(C(=O)c2cnn3c(C(F)(F)F)cc(-c4cccs4)nc23)CC1 | -3 | -9 | 5% | ? | -14%
COc1ccc(-c2cc(C(=O)N3CCN(c4ccccc4O)CC3)c3ccccc3n2)cc1OC | 7 | 20 | -32% | 2.6µM* | 2.1µM*
CCOC(=O)Nc1ccc2c(CN3C(=O)NC4(CCCC4)C3=O)cc(=O)oc2c1 | 10 | 15 | 9% | ? | ?
CS(=O)(=O)NCCSCc1ccco1 | -5 | 32 | 8% | -18% | 32%
CCN1CCN(Cc2ccc(NC(=O)c3ccc(C)c(NC(=O)c4nccnc4N)c3)cc2C(F)(F)F)CC1 | -14 | -16 | -8% | 2.6µM* | 5.2µM*
COc1cccc(CN2CCN(c3nc4nonc4nc3NC3CC3)CC2)c1 | 1 | -16 | 4% | 4% | -16%
Cc1cc(O)cc2c1C(=O)/C(=C/c1ccco1)O2 | 51* | 66* | -69% | 105% | 32%
COc1cccc(C(=O)C2CCCN(C(=O)c3cccc(C#CC(C)(C)O)c3)C2)c1 (stereo unspecified) | 12 | 50 | -5% | 12µM* | ?
CCn1nccc1C(=O)Nc1ccc(Cl)cc1Cl | 23* | 40* | ? | -8%[5.75 µM] | 38%
COc1ccc2cc([C@H](C)C(=O)N(C)Cc3ccccc3N3CCCC3)ccc2c1 | -1 | 4 | -28% | 3.7µM* | ?
O=C(O)c1ccccc1Nc1ccnc(C(F)(F)F)c1 | -2 | 4 | -1% | 23% | 18%[0.00184 µM]
Cc1ccc(OCCNC(=O)/C=C/c2ccccc2)cc1C | 1 | 28 | -14% | 15% | -12%
Cc1nn(CC(=O)NCCCc2ccccc2)c(=O)c2cc3occc3n12 | -8 | 7 | 20% | 23% | 11%
CN1C(=O)[C@H]2[C@@H](C3CC3)N3C(=O)CN(Cc4ccc(-c5ccccc5)cc4)C(=O)[C@@]3(C)[C@H]2C1=O | -4 | -2 | -4% | -5% | 2%
COc1ccc(S(=O)(=O)N2CCCC(C(=O)NCc3ccc(F)cc3)C2)cc1 (stereo unspecified) | -6 | 13 | -15% | 2% | 1%
COc1ccc(Nc2nc(-c3sc(N)nc3C)cs2)cc1 | 25* | 56* | ? | -26% | -77%
Cc1cc(N/N=C/c2ccccc2O)nc(-c2ccccc2O)n1 | 25* | 46* | -11% | 26% | ?
CC1CN(C(=O)CCC(=O)NCc2ccccc2)c2cc(Cl)ccc2O1 (stereo unspecified) | -2 | 5 | 7% | ? | ?
O=C(Nc1ccc2oc(-c3cccnc3)nc2c1)c1cc2ccccc2o1 | -6 | 11 | -23% | 152% | -3%
Cc1cnc(C(=O)Nc2ccc(N3CCOCC3)cc2)cn1 | 22* | 66* | ? | 15% | 114%
Oc1ccc(CNC2CCCCC2)cc1 | -4 | -10 | 0% | . | 12µM*
SMILES | Cycloheximide cs | Shiga inhibitor | NS1 function inh | Pf growth 96h | Pf growth 48h
CN(c1ccc(O)cc1)c1nc(-c2ccccc2)cs1 | 62* | + | -67% | 2% | 149%
O=C(Nc1ccc(NC(=S)NC(=O)c2cccs2)cc1)c1ccco1 | -2 | 18 | -3% | 12% | ?
Cc1ccc(-c2ccnc3c(Cl)c(C)nn23)cc1 | -3 | -5 | 2% | 2% | 3%
O=Cc1ccc(C(=O)O)cc1 | . | . | . | 42% | 39%
CCC(NC(=O)c1cccc(Cn2cc([N+](=O)[O-])cn2)c1)c1ccc(C(C)C)cc1 (stereo unspecified) | 11* | 7 | 3% | . | -14%
O=C(O)C1CC=CCC1C(=O)Nc1ccc2c(c1)OCCO2 (stereo unspecified) | 61* | 36* | -2% | 43% | 90%
CN(Cc1c(F)cccc1Cl)C(=O)CCc1c[nH]c2ccccc12 | 7 | 11 | -5% | ? | -14%
O=C(CC1(O)C(=O)Nc2ccccc21)c1cccc(-n2cccc2)c1 (stereo unspecified) | -4 | -11 | 5% | 31% | 11%
CCN(CC)S(=O)(=O)c1ccc(C(=O)N2CCN(CCN3C(=O)c4cccc5cccc(c45)C3=O)CC2)cc1 | -3 | 10 | . | 2.9µM* | ?
CN1C2CCC1CC(NC(=O)CSCc1ccc(Cl)cc1Cl)C2 (stereo unspecified) | -2 | 6 | -3% | 13µM* | ?
